Screening data as filed in PubChem BioAssay.
Gal4-VP16 FLuc = Gal4-VP16 reporter inhibition counter-screen; 310,000 compounds, 3.5% hits; AID 2546; Drosophila S2 Gal4-VP16 UAS-luciferase, luminescence, 20 h; Potency, µM (series often up to 53.6 µM), for inactives: at the top dose activity, negative = inhibition, actives largely listed as inhibitors;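 also: Gal4-VP16 expression switched on by copper sulfate through the metallothionein promoter; nearly all actives have a fitted effect of over 50% in size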
DT40 TDP1 no CPT = qHTS for Inhibitors of human tyrosyl-DNA phosphodiesterase 1 (TDP1): qHTS in cells in absence of CPT | DT40 Tdp1-/- hTDP1 cells, no CPT, ATP luminescence, 48 h | Potency, µM (top dose mostly 46.2 µM), without a hit: at the top dose activity change, negative = growth inhibition, hits mostly inhibitors | 420,000 compounds, 15% hits; also: nearly all actives have a fitted effect of over 55% in size
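Compound effects on proliferation are scored in DT40 Tdp1-/-;hTDP1 cells in the absence of CPT. ATP levels (CellTiter-Glo luminescence) are recorded after a ≥48 hr, 37 °C incubation.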
RORgamma inh = ROR gamma (mouse) transcription inhibition | Drosophila S2 Gal4-RORgamma UAS-luciferase reporter, 20 h | Potency, µM (doses to about 53.6 µM), without a hit: at the highest dose activity change, negative = inhibition, hits mostly inhibitors | 310,000 compounds, 5.4% hits; also: nearly all actives have a fitted effect of over 60% in size
Target sequence (P51450 whole entry, looked up, the tested form may be a part): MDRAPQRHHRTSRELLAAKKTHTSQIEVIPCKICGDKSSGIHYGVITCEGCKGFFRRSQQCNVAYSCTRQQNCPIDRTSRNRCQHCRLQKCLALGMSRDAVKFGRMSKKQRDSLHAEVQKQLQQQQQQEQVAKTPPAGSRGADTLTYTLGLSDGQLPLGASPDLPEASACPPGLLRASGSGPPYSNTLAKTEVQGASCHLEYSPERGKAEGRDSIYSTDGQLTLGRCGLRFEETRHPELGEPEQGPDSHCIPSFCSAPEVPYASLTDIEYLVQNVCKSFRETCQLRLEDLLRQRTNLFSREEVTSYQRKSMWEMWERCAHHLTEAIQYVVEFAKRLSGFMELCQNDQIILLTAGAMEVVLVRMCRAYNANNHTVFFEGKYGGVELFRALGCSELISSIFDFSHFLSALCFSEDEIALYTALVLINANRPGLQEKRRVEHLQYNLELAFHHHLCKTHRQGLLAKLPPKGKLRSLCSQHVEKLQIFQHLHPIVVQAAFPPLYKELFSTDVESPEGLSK
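Read-out: Photinus luciferase luminescence; inhibitors lower reporter signal. Insect Schneider cells with Gal4-ROR gamma fusion under metallothionein promoter, UAS reporter; 700 uM final copper sulfate induction, 20 hr, ambient temperature.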
ELG1 repair inh = blocks ELG1-dependent DNA repair in HEK293T cells. HEK293T ELG1-luciferase reporter, luminescence, 16 h; DNA damage induced by 5-fluorouridine. Potency, µM (titrated, usually from 46.1 µM), for the others: at the top dose activity change, negative = inhibition, hits mostly inhibitors. 330,000 compounds, 2.3% hits; also: nearly all actives have a fitted effect of over 55% in size
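Step one: seed 2,000 cells per well. Step two: pin-transfer compound or DMSO alongside 5-fluorouridine. Step three: incubate 16 hr, 37 °C, 5% CO2. Step four: add ONE-Glo, wait 30 min, read luminescence.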
12-LOX inh = ALOX12 (human) lipoxygenase inhibition; P18054; purified 12hLO, xylenol orange hydroperoxide absorbance; 580,000 compounds, 1.1% hits; Potency, µM (doses to about 108 µM), for inactives: top-dose activity change, negative = inhibition, most hits filed as inhibitors
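Purified human 12hLO (150 nM final) in 25 mM Hepes, 0.01% Triton X-100, pH 7.0 was preincubated 15 min at room temperature with compound. Then 40 uM arachidonic acid was added, 30 min. Hydroperoxide was read by Fe-XO absorbance ratio 573/405 nm.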
TDP1 cell CPT = DT40-hTDP1 cell growth loss with CPT; chicken DT40 Tdp1-/-;hTDP1 cells + 20 nM CPT, ATP luminescence, 48 h; Potency, µM (doses to about 46.2 µM), inactives show at the top dose activity change, negative = growth inhibition, hits mostly inhibitors; 420,000 compounds, 12% hits; also: nearly all actives have a fitted effect of over 55% in size
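Cell growth measured by CellTiter-Glo luminescence after a minimum 48 h, 37 C compound exposure with 20 nM CPT in Tdp1-knockout DT40 cells stably expressing hTDP1, seeded 400/well; qHTS titration format.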
Starred values were filed as active, the others as inactive; [ ] = remark or other dose. Sampled rows, rich in hits. Any-hit rate of the full collection: about 15%. Calls follow the shape of the dose curve; as a rule, active = well fitted curve in the direction sought with a large enough effect; inconclusive = small, poorly fitted or top-dose-only effect, or another doubt; inactive = no such curve, though single readings can be large; an effect the other way counts as inactive or inconclusive. % is scaled to controls: 0 for no effect and ±100 for the full control effect; potency is read from the fitted curve at half-maximal effect.

Results for CCOC(=O)c1cnc(SC)nc1Oc1cccc(NC(=O)c2ccc(Cl)cc2)c1 ?
Gal4-VP16 FLuc: -4%; DT40 TDP1 no CPT: 23µM*; RORgamma inh: -7%; ELG1 repair inh: -18%; 12-LOX inh: -9%; TDP1 cell CPT: inconclusive

What do the screens show for `Cc1cc(C)c2oc(C(=O)Nc3cccc(Cl)c3C)cc(=O)c2c1`?
12-LOX inh: -1%

Results for Cc1nnc(SCc2cc(=O)[nH]c(/N=C(\N)Nc3ccccc3)n2)s1 ?
Gal4-VP16 FLuc: 3%; DT40 TDP1 no CPT: 21µM*; RORgamma inh: 27%; ELG1 repair inh: 0%; 12-LOX inh: 4%; TDP1 cell CPT: inconclusive

Results for O=C(NCc1cccnc1)C1CCN(c2ccc(S(=O)(=O)N3CCOCC3)cc2Cl)CC1 ?
Gal4-VP16 FLuc: inconclusive; DT40 TDP1 no CPT: inconclusive; RORgamma inh: inconclusive; ELG1 repair inh: 16µM*; 12-LOX inh: -1%; TDP1 cell CPT: inconclusive

Results for CCOC(=O)c1cc2c(c(-c3cccc(-c4cc5ccccc5o4)c3)n1)[C@@H](CCO)N(S(=O)C(C)(C)C)C2 (stereo partly drawn) ?
DT40 TDP1 no CPT: inconclusive; 12-LOX inh: -10%; TDP1 cell CPT: -20%

What do the screens show for `OC(c1cccc(F)c1)c1ncc(-c2ccc(Oc3ccccc3)cc2)[nH]1` (stereo not drawn)?
DT40 TDP1 no CPT: inconclusive; 12-LOX inh: -13%; TDP1 cell CPT: inconclusive

What do the screens show for `Cc1cc(C)cc(NC(=O)N2CCCC2c2ccco2)c1` (stereo not drawn)?
12-LOX inh: 7%

How did CC(C)COC(=O)N1CCCCC1c1cc(C(=O)NCc2ccc(F)cc2)no1 (stereo not drawn) do in these assays?
DT40 TDP1 no CPT: 21µM*; 12-LOX inh: -19%; TDP1 cell CPT: inconclusive

How did CNC(=S)N1CCN(C(c2ccccc2)c2ccccc2)CC1 do in these assays?
Gal4-VP16 FLuc: -7%; DT40 TDP1 no CPT: inconclusive; RORgamma inh: -41%; ELG1 repair inh: -6%; 12-LOX inh: 0%; TDP1 cell CPT: -17%

How did COc1ccc(CCN2C(=O)N(c3ccc(C)cc3)C(=O)C2CC(=O)Nc2ccc(OC)cc2)cc1 (stereo not drawn) do in these assays?
DT40 TDP1 no CPT: inconclusive; 12-LOX inh: -22%; TDP1 cell CPT: 21µM*

What do the screens show for `Cc1cc(NCc2ccccc2)n2ncnc2n1`?
Gal4-VP16 FLuc: -1%; DT40 TDP1 no CPT: 12µM*; RORgamma inh: inconclusive; ELG1 repair inh: -8%; 12-LOX inh: 0%; TDP1 cell CPT: inconclusive

How did Cc1cc2n(n1)SC(Nc1ccc(F)c(Cl)c1)N2 (stereo not drawn) do in these assays?
Gal4-VP16 FLuc: 1.1µM*; DT40 TDP1 no CPT: -5%; RORgamma inh: 0.63µM*; ELG1 repair inh: inconclusive; 12-LOX inh: inconclusive; TDP1 cell CPT: -11%

How did Cc1ccccc1C(=O)NC(NC(C)C)C(Cl)(Cl)Cl (stereo not drawn) do in these assays?
12-LOX inh: 2%

How did COc1cc(OC)c(N2CC(C(=O)Nc3c(C)nn(C)c3C)CC2=O)cc1Cl (stereo not drawn) do in these assays?
12-LOX inh: -16%

What do the screens show for `CN(Cc1ccccc1)S(=O)(=O)c1ccc(OCC(=O)Nc2cccc([N+](=O)[O-])c2)cc1`?
Gal4-VP16 FLuc: -12%; DT40 TDP1 no CPT: -18%; RORgamma inh: 29%; ELG1 repair inh: 1%; 12-LOX inh: 14%; TDP1 cell CPT: -1%

Results for COC(=O)c1ccc2c(=O)n(Cc3ccc(C(=O)NC(C)C)cc3)c(=S)[nH]c2c1 ?
Gal4-VP16 FLuc: 3%; DT40 TDP1 no CPT: 23µM*; RORgamma inh: -15%; ELG1 repair inh: 10%; 12-LOX inh: 7%; TDP1 cell CPT: inconclusive

What do the screens show for `CCOC(=O)CSc1cccc2cccnc12`?
Gal4-VP16 FLuc: 10µM*; DT40 TDP1 no CPT: 5.8µM*; RORgamma inh: inconclusive; ELG1 repair inh: inconclusive; 12-LOX inh: inconclusive; TDP1 cell CPT: 5.8µM*

What do the screens show for `Cn1cnc(S(=O)(=O)N2CCC(Cc3nncn3-c3ccccc3)CC2)c1`?
12-LOX inh: 25%

Results for O=c1oc2c3c4c(cc2c(C(F)(F)F)c1CCN1CCOCC1)CCCN4CCC3 ?
Gal4-VP16 FLuc: -2%; DT40 TDP1 no CPT: 16µM*; RORgamma inh: 1%; ELG1 repair inh: -2%; 12-LOX inh: 6%; TDP1 cell CPT: 16µM*

Results for Cc1nc(C(=O)Nc2ccc(Cl)cc2)sc1C1(C)CC(c2cccc([N+](=O)[O-])c2)=NO1 (stereo not drawn) ?
DT40 TDP1 no CPT: inconclusive; 12-LOX inh: 6%; TDP1 cell CPT: inconclusive

How did CCCc1cc(=O)[nH]c(SCc2nnc(-c3cc(OC)c(OC)c(OC)c3)o2)n1 do in these assays?
12-LOX inh: 1%

Results for Cc1oc(-c2ccccc2)nc1CC(=O)Nc1ccc(S(=O)(=O)NC(C)C)cc1 ?
12-LOX inh: -3%

What do the screens show for `O=C(c1ccco1)N1CCN(CC(O)Cn2c3ccccc3c3ccccc32)CC1` (stereo not drawn)?
Gal4-VP16 FLuc: -8%; DT40 TDP1 no CPT: inconclusive; RORgamma inh: 7%; ELG1 repair inh: inconclusive; 12-LOX inh: -20%; TDP1 cell CPT: 18µM*

How did CN1CCC(N(C)C(=O)/C=C/c2cn(-c3ccccc3)nc2-c2cccs2)CC1 do in these assays?
Gal4-VP16 FLuc: -11%; DT40 TDP1 no CPT: 23µM*; RORgamma inh: inconclusive; ELG1 repair inh: 8%; 12-LOX inh: 37%; TDP1 cell CPT: inconclusive

Results for COC(=O)CSc1ncnc2c1sc1nc(-c3ccco3)c3c(c12)CC(C)(C)OC3 ?
Gal4-VP16 FLuc: -9%; RORgamma inh: 7%; ELG1 repair inh: 11%

Results for COc1ccc(CN(C)CC(O)COc2ccc(-c3ccccc3)cc2)cc1OC (stereo not drawn) ?
Gal4-VP16 FLuc: -14%; DT40 TDP1 no CPT: inconclusive; RORgamma inh: 8%; ELG1 repair inh: -6%; 12-LOX inh: inconclusive; TDP1 cell CPT: 18µM*

What do the screens show for `COc1ccc(C(=O)NC2CCCc3c2cnn3-c2cc(F)cc(F)c2)c(OC)c1OC` (stereo not drawn)?
Gal4-VP16 FLuc: -4%; DT40 TDP1 no CPT: 15µM*; RORgamma inh: 4%; ELG1 repair inh: inconclusive; 12-LOX inh: 20%; TDP1 cell CPT: 16µM*

Results for COc1ccc(-c2cc(C(=O)Nc3sc4c(c3C#N)CCCC4)c3ccccc3n2)cc1 ?
Gal4-VP16 FLuc: -6%; DT40 TDP1 no CPT: inconclusive; RORgamma inh: -16%; ELG1 repair inh: inconclusive; 12-LOX inh: -24%; TDP1 cell CPT: -22%

What do the screens show for `NC(=O)CC(NC(=O)c1ccccc1)c1ccc(N2CCC(Br)CC2)c([N+](=O)[O-])c1` (stereo not drawn)?
Gal4-VP16 FLuc: 13µM*; DT40 TDP1 no CPT: 10µM*; RORgamma inh: inconclusive; ELG1 repair inh: inconclusive; 12-LOX inh: -12%; TDP1 cell CPT: 18µM*

How did COC(=O)c1ccc(OCC(O)CN2CCN(C(=O)c3ccco3)CC2)cc1 (stereo not drawn) do in these assays?
Gal4-VP16 FLuc: -2%; DT40 TDP1 no CPT: -4%; RORgamma inh: -7%; ELG1 repair inh: inconclusive; 12-LOX inh: -18%; TDP1 cell CPT: 5%

Results for COc1ccc(OC)c(NC(=O)CCC[C@@H]2[C@H]3CCCN4CCC[C@@H](CN2C)[C@@H]34)c1 ?
12-LOX inh: 60%
